For 11 compounds, Percent Effect results are on record in ChEMBL document CHEMBL3988442, “University of Dundee, Small-Polar-MMV Screening Library” (2021).

Molecules are shown by their SMILES. For some of these results: Results with a measured potency or affinity are listed apart.

Parameters in all cases: scale not given: direction of the effect not stated beside the values
The target in experiment [1] is Protein translocase subunit SecA (Escherichia coli (strain K12)) (UniProt P10408). As to the kind of experiment: Assay to Identify E. coli SecA ATPase Inhibitors. Type of experiment: functional. Particulars: 30 µM.
Experiment [2] deals with T1, Ubiquitin-activating enzyme e1, putative (Leishmania donovani (strain BPK282A1)) (UniProt E9BSI1).
T1 sequence (whole entry): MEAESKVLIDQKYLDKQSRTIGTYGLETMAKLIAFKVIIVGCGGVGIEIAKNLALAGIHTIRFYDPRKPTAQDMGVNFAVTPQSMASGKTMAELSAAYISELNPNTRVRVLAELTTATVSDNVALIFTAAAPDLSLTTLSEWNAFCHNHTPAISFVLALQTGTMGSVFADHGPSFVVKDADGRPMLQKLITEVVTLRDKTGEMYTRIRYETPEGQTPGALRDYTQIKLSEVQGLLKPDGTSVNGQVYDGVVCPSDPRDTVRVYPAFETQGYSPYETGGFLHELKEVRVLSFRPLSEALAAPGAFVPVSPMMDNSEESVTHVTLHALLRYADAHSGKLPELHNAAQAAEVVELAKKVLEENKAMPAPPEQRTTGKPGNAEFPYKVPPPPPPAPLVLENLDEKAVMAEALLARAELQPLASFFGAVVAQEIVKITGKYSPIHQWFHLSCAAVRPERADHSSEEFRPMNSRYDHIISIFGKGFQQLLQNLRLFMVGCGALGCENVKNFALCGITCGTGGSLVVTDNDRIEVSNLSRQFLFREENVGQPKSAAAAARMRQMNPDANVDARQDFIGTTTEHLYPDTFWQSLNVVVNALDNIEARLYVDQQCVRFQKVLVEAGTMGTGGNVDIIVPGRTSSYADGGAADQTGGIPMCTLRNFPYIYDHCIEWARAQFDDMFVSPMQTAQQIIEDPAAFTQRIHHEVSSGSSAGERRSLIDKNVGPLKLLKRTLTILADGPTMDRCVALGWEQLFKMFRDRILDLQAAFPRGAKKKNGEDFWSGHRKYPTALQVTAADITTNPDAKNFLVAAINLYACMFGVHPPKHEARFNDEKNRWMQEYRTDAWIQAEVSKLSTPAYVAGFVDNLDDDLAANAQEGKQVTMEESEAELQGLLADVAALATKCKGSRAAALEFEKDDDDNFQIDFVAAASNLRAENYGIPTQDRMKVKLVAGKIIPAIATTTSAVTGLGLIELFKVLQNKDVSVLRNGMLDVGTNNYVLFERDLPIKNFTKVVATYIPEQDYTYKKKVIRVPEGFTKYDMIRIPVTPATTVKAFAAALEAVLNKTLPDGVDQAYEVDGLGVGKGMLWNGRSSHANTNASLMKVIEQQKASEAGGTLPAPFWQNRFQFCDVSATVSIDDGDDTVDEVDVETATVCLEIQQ
As to the kind of experiment: Leishmania donovani Ubiquitin Activating Enzyme (LdE1). Type of experiment: functional. Particulars: 30 µM.

For experiment [3], the target named is AMP-activated protein kinase, AMPK (Homo sapiens) (UniProt P54646+O43741+P54619+Q9UGJ0+Q9Y478+Q13131+Q9UGI9). As to the kind of experiment: AMP-dependent Kinase enzyme assay. An in vitro enzyme assay that detects ADP turnover that is directly proportional to AMPK activity. This uses naive AMPK that is activated during the assay with MK-8722. Particulars: 30 µM. Type of experiment: functional.

Experiment [4] addresses Sialic acid-binding Ig-like lectin 9 (Homo sapiens) (UniProt Q9Y336). As to the kind of experiment: Hs-Siglec9 ALPHAscreen SOP 20170721. The following applies: 10 µM.
The next experiment concerns Trypanosoma cruzi. In words: Trypanosoma cruzi phosphomannomutase and mannose-1-phosphate guanylyltransferase assay. Type of experiment: functional. Particulars: 10 µM.
In experiment [5] the target is T2, Arginase-2, mitochondrial (Homo sapiens) (UniProt P78540).
T2 sequence (whole entry): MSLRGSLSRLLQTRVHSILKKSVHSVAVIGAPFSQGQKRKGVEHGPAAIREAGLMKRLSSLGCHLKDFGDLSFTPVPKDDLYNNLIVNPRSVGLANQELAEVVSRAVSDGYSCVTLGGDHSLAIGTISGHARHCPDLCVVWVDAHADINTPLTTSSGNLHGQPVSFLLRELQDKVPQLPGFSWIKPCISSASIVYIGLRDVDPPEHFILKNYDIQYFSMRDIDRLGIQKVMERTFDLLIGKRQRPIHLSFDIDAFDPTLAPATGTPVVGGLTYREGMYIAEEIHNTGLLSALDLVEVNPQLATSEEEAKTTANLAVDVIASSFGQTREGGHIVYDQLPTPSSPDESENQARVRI
In words: in vitro enzyme assay to detect the production of urea directly proportional to the activity of Arginase II. Further: in the data most compounds retested in dose-response had high values. Type of experiment: functional. The following applies: 33.3 µM.

Experiment [6] concerns the target T3, Proteasome subunit beta (Trypanosoma cruzi) (UniProt O96673).
T3 sequence (whole entry): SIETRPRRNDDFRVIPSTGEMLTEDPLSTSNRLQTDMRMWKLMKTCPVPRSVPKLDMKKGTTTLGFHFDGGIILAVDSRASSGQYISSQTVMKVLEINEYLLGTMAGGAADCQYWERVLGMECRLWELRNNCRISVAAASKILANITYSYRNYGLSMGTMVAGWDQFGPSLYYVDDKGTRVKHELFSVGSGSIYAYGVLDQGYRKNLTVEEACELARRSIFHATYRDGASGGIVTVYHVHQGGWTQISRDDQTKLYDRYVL
In words: Trypanosoma cruzi proteasome chymotrypsin-like activity (TcProtChymo) assay. Further: in the data most compounds retested in dose-response had high values. Type of experiment: functional. The following applies: 9.37 µM.

Another experiment is filed under the species Homo sapiens. As to the kind of experiment: To identify inhibition of the IFN signalling (Jak-Stat) pathway via expression of an eGFP reporter gene under the control of an IFN-stimulated response element (ISRE) containing MxA promoter. Type of experiment: functional. The following applies: 30 µM.
In experiment [7] the target is T4, Tyrosyl-tRNA synthetase, putative (Trypanosoma cruzi (strain CL Brener)) (UniProt Q4DSP6).
T4 sequence (whole entry): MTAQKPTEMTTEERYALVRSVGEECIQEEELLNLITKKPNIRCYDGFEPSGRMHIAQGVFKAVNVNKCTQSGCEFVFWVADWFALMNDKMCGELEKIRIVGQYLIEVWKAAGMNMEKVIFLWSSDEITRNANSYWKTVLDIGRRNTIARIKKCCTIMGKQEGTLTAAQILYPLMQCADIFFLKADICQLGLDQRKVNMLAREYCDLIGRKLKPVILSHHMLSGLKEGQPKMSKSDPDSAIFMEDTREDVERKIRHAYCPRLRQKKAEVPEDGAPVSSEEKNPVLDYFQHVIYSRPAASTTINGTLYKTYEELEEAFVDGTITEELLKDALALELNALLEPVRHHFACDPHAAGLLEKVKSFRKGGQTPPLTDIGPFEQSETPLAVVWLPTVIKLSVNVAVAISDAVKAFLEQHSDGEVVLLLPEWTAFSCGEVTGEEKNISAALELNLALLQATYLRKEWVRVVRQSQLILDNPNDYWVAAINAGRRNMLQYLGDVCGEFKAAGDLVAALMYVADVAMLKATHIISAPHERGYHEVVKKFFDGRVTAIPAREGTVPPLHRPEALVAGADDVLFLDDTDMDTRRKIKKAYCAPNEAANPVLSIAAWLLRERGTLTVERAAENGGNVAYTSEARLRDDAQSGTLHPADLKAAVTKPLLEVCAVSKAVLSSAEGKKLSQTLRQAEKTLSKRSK
In words: Trypanosoma cruzi tyrosyl tRNA synthetase (TcYRS) _High Tyrosine SOP. Further: in the data most compounds retested in dose-response had high values. The following applies: 30 µM. Type of experiment: functional.

In experiment [8] the target is T4, Tyrosyl-tRNA synthetase, putative (Trypanosoma cruzi (strain CL Brener)). As to the kind of experiment: Trypanosoma cruzi tyrosyl tRNA synthetase (TcYRS) SOP. The following applies: 30 µM. Type of experiment: functional.
Experiment [9] has as its target Chromo domain-containing protein 1 (Saccharomyces cerevisiae (strain ATCC 204508 / S288c) (Baker's yeast)) (UniProt P32657). In words: ScCHD-1 Enzyme Inhibition Assay. Further: in the data most compounds retested in dose-response had high values. Type of experiment: functional. Particulars: 30 µM.

Sequence of Chromo domain-containing protein 1 (Saccharomyces cerevisiae (strain ATCC 204508 / S288c) (Baker's yeast)) (P32657 whole entry, the tested form may be a part): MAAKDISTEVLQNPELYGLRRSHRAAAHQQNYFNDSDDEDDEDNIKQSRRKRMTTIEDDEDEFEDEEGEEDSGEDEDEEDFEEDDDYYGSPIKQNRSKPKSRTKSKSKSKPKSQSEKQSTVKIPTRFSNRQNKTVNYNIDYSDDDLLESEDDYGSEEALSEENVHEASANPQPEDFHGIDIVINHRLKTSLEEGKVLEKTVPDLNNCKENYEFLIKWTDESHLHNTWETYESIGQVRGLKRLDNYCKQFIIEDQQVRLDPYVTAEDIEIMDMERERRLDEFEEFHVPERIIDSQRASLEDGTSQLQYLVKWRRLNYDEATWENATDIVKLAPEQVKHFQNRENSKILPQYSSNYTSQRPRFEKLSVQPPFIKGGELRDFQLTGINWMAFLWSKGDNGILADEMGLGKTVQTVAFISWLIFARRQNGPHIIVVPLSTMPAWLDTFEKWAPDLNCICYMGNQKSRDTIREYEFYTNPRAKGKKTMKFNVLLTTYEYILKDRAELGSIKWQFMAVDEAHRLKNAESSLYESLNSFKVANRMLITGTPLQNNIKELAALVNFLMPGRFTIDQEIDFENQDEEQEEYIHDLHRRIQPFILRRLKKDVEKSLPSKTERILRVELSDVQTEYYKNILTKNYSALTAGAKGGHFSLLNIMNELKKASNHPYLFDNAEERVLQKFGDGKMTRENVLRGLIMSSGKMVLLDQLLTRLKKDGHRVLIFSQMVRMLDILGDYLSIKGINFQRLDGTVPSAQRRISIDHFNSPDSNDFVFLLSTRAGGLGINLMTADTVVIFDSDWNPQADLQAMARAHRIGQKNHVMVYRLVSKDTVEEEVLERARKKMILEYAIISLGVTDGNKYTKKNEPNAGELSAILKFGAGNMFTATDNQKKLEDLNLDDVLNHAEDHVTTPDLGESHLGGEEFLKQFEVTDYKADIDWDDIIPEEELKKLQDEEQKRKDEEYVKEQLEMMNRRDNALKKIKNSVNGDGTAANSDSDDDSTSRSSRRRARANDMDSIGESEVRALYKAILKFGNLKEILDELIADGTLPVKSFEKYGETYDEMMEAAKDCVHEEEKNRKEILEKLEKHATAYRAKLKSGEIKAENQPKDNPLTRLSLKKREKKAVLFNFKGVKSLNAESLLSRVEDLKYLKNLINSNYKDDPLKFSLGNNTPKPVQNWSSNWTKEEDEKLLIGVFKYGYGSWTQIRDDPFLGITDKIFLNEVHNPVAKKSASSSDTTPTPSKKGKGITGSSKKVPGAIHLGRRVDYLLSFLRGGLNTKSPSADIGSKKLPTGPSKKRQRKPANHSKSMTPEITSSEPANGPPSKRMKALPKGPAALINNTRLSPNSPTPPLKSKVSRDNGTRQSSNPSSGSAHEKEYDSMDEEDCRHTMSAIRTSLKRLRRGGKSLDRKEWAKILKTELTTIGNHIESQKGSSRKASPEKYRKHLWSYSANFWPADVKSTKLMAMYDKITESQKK
Sequence of Sialic acid-binding Ig-like lectin 9 (Homo sapiens) (Q9Y336 whole entry): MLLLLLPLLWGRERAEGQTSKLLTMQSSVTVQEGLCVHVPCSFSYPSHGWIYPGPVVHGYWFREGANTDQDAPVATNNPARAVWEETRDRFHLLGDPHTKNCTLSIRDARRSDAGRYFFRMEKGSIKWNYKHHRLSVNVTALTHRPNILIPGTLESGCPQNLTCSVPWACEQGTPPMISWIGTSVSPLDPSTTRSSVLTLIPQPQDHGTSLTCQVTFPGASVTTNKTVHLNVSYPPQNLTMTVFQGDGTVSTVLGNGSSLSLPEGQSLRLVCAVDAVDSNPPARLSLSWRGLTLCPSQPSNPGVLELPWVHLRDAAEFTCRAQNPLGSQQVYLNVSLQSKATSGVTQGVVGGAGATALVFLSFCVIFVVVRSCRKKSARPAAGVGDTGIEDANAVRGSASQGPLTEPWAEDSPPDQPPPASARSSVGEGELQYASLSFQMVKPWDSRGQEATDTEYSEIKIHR
Sequence of Protein translocase subunit SecA (Escherichia coli (strain K12)) (P10408 whole entry): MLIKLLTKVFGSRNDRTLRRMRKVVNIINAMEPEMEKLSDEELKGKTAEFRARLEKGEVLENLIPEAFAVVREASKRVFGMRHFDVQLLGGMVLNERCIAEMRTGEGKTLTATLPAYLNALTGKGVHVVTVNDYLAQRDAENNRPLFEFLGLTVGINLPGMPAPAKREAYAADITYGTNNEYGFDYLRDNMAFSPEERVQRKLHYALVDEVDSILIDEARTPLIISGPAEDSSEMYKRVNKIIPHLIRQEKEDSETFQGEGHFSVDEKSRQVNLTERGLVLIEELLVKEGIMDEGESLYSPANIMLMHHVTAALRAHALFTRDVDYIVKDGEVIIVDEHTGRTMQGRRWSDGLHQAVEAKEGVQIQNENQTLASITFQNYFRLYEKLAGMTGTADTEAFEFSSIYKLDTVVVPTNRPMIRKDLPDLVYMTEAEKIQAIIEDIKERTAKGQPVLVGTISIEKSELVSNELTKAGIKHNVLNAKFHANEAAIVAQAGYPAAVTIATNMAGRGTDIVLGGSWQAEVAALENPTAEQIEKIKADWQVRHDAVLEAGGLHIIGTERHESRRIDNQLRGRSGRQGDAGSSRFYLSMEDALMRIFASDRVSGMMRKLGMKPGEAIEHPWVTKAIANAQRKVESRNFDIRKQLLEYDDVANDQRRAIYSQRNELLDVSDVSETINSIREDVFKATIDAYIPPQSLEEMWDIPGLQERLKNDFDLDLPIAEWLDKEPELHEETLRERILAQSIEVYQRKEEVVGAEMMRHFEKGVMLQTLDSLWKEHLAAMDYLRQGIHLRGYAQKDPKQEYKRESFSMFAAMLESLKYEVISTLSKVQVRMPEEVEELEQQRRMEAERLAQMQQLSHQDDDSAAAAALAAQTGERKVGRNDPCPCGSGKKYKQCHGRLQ

For the compound `CC(=O)N(Cc1ncc(C)o1)C1CCN(Cc2cccc(C#N)c2)C1` (stereo unspecified), the Percent Effect in [1] is -5.59%; in experiment [2] it was 5.41%; in [3] it was -3.95%; in [4], 9.41%; in the experiment on Trypanosoma cruzi, -2.44%; in [5] it was -1.74%. In addition, the Percent Effect is 5.24% in [6]; 5.84% in the experiment listed under Homo sapiens; 0% in experiment [7]; 1.24% in experiment [8]; -0.172% in [9].

For the compound `CC(NC(=O)NCCCn1cncn1)c1ccc2c(c1)OCCO2` (stereo unspecified), the Percent Effect in experiment [1] was -1.3%; in experiment [2], 18.9%; in experiment [3] it was -2.43%; in experiment [4], 0.133%; in the experiment with Trypanosoma cruzi, -3.81%; in experiment [5] it was -1.66%. Also, the Percent Effect in [6] is 14.2%; in the experiment filed under Homo sapiens it was 6.17%; in experiment [7], 2.97%; in [8], 15.8%; in experiment [9] it was -2.48%.

On to `CC(C)c1ccsc1C(=O)N1CCCN(Cc2cscn2)CC1`, for which the Percent Effect in experiment [1] was -1.52%; in experiment [2], 2.6%; in experiment [3], -0.162%; in [4] it was -7.44%; with Trypanosoma cruzi, 0.686%; in [5], -2.32%. Moreover, the Percent Effect in [6] is 19.8%; in the experiment filed under Homo sapiens, 21.5%; in experiment [7], 18.1%; in experiment [8] it was 32.9%; in experiment [9] it was -19.8%.

Take `CN(C)S(=O)(=O)c1ccc(CN2CCCC2c2ccccc2)o1` (stereo unspecified): the Percent Effect in experiment [1] was -4.81%; in experiment [2], -7.89%; in [3], 2.57%; in [4], -3.79%; in the experiment with Trypanosoma cruzi, 9.06%; in experiment [5] it was 2.88%. Also, the Percent Effect in experiment [6] was 5.33%; in the experiment filed under Homo sapiens it was 15.1%; in [7] it was 6.4%; in experiment [8], 23.5%; in experiment [9], -6.96%.

Turning to `c1cc2nc(C3CCN(CC4CC4)CC3)nn2cc1N1CCCC1`, the Percent Effect in experiment [1] is -0.605%; in [2], 11%; in experiment [3], -111%; in experiment [4], 9.79%; in the experiment with Trypanosoma cruzi, 0.595%; in experiment [5], 0.399%. Also, the Percent Effect in [6] is 11.4%; in the experiment filed under Homo sapiens, 7.29%; in [7] it was 13.5%; in experiment [8] it was -1.24%; in [9], -6.62%.

For the compound `CNC(=O)NC(=O)CN1CCC(c2c[nH]c3ccc(OC)cc23)CC1`, the Percent Effect is -5.27% in [1]; 10.7% in experiment [2]; -5.74% in [3]; 22.2% in experiment [4]; 0.292% in the experiment on Trypanosoma cruzi; 4.69% in [5]. For the same compound, the Percent Effect in [6] is 12.4%; in the experiment filed under Homo sapiens, 7.02%; in [7] it was 9.29%; in experiment [8], 18.5%; in experiment [9] it was -8.18%.

In the case of `COc1cc(N2C[C@@H]3COC[C@]3(COc3cccnc3)C2)ncn1`, the Percent Effect in experiment [1] was -4.12%; in [2], 16.2%; in experiment [3], 3.02%; in experiment [4] it was -8.65%; with Trypanosoma cruzi it was 5.38%; in experiment [5], -2.87%. Also, the Percent Effect was 18.4% in [6]; 21.1% in the experiment listed under Homo sapiens; 2.16% in experiment [7]; 12.8% in [8]; -1.83% in experiment [9].

Turning to `CN(CCn1nc2ccccn2c1=O)CC(=O)N1CCCC1`, the Percent Effect was -5.53% in [1]; 0% in experiment [2]; 6.84% in experiment [3]; 5.95% in experiment [4]; -6.33% with Trypanosoma cruzi; 3.55% in [5]. In addition, the Percent Effect in [6] came out at 11.6%; in the experiment listed under Homo sapiens, 15.5%; in experiment [7] it was 3.19%; in [8] it was 2.6%; in experiment [9] it was 29.3%.

For the compound `Cc1noc(C2CCC3(CCN(C(=O)C4=CCCCC4)CC3)O2)n1` (stereo unspecified), the Percent Effect in experiment [1] was -7.11%; in experiment [2], 10.8%; in experiment [3], -5.86%; in experiment [4], 30.2%; with Trypanosoma cruzi it was 3.42%; in [5], 3.23%. Moreover, the Percent Effect in experiment [6] is 8.67%; in the experiment listed under Homo sapiens, 3.52%; in [7], 8.6%; in experiment [8], 16.1%; in experiment [9], -7.09%.

Regarding `O=S1(=O)C[C@@H]2[C@H](C1)N(Cc1cc(Cl)cc(Cl)c1)CCN2CC1CC1`, the Percent Effect in experiment [1] was -4.25%; in experiment [2], 8%; in experiment [3] it was -0.723%; in experiment [4] it was -1.32%; with Trypanosoma cruzi, -2.24%; in experiment [5] it was 1.56%. Moreover, the Percent Effect in experiment [6] is 12%; in the experiment filed under Homo sapiens, 22.5%; in experiment [7], 2.73%; in experiment [8], 11.1%; in experiment [9], -6.73%.

`CCCN(C)C(=O)c1ccc2c(c1)[nH]c(=O)n2CCOCC`: the Percent Effect is -5.32% in experiment [1]; 2.7% in experiment [2]; -7.14% in experiment [3]; 42% in experiment [4]; 8.11% in the experiment on Trypanosoma cruzi; 2.38% in experiment [5]. The Percent Effect in [6] was 9.65%; in the experiment listed under Homo sapiens it was -3.55%; in experiment [7] it was 2.65%; in [8], 17.1%; in experiment [9], -9.7%.
